Only some compounds are listed: those with a hit (about 2.7% of all), similar ones and a draw of the others.
PP5 primary: blocks human protein phosphatase 5 activity. purified PP5c, OMFP substrate fluorescence. inhibition, % at 6.7 µM. actives 0.18% (n = 320,000). AID 1987;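 active = inhibition above the campaign's mean inhibition across all tested compounds plus 3 SD, cut at about 9.5% in these data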
Target sequence (P53041 whole entry, looked up): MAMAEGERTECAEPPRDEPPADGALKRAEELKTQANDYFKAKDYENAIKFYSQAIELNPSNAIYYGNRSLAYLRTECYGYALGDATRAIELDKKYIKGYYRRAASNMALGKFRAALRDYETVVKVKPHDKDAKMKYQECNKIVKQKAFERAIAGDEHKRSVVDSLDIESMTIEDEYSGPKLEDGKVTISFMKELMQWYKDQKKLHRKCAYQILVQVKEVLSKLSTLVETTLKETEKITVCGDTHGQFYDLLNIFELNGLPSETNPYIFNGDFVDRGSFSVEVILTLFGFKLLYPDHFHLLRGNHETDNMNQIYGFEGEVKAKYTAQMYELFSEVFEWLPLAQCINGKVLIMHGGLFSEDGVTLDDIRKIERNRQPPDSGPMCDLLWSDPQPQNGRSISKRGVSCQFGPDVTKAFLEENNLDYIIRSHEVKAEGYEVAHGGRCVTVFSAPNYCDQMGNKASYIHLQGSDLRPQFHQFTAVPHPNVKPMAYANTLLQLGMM
ANO1 block: inhibitors of mouse TMEM16A calcium-activated chloride channel | actives 1.2% (n = 310,000) | normalized B-score (activity score, 25-100; higher = stronger inhibition) at 10 µM | Q8BHY3 | HEK293 TMEM16A/YFP iodide influx fluorescence, ionomycin;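 active = ratio plate-corrected score three or more library SD toward inhibition, starting fluorescence score within five deviations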;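 also: score derived from kinetic fluorescence span divided by baseline fluorescence per well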
PP1 inh: PP1-alpha (human) inhibition in PP5 counter-screen; P62136; purified PP1alpha, OMFP fluorescence; inhibition, % at 6.7 µM; actives 0.9% (n = 320,000); AID 2235;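 active = inhibition above the mean inhibition of all tested compounds plus 3 SD, computed separately for each screening campaign, cut at about 15% in these data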
TMEM16A act: activators or potentiators of mouse TMEM16A chloride channel | Q8BHY3 | HEK293 TMEM16A/YFP-H148Q/I152L, iodide quench fluorescence; hits give low values | B-score at 10 µM | actives 0.3% (n = 340,000) | AID 623877;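 active = fluorescence-ratio B-score plate-corrected deviation score at least 3 library SD below zero, with starting fluorescence score within 5 deviations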;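 also: channel opened by trigger with iodide after compound preincubation; score built on the fluorescence ratio of max minus min over baseline; more negative score means more quench and so TMEM16A activation or potentiation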
DNA FID counter: counter-screen for HCV NS3 helicase inhibitors: DNA intercalator displacement; DNA fluorescent intercalator displacement, fluorescence; inhibition, % at 7.9 µM; actives 0.17% (n = 290,000); AID 1845; in the data active = inhibition above about 37%;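 also: higher means more ethidium bromide displaced from hairpin DNA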
PREPL inh: human PREPL enzyme inhibition; recombinant PREPL, fluorescence polarization activity-based probe; Q4J6C6; inhibition, % at 5.96 µM; actives 0.68% (n = 320,000); in the data active = inhibition above about 43%
TMEM16A reconf: re-confirmation of mouse TMEM16A chloride channel inhibitors | shares compounds with ANO1 block | HEK293 TMEM16A/YFP-H148Q, iodide quench fluorescence; ionomycin added to raise cell calcium | inhibition, % at 10 µM | actives 39% (n = 2,300) | AID 652189;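 active = mean duplicate percent inhibition, scaled so buffer wells are 0 and the reference blocker 100, over three buffer SD above buffer mean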
HEK293 Ca mobil: calcium mobilization counter-screen hit for TMEM16A inhibitor series | shares compounds with ANO1 block | TMEM16A/YFP HEK293, Fluo4 calcium mobilization | calcium response (% of ionomycin), % at 10 µM | actives 2% (n = 2,300);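 active = duplicate-averaged calcium signal over 20% of the ionomycin maximum, relative to buffer baseline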;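 also: each well's signal is peak minus trough fluorescence divided by its pre-addition baseline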
Parental YFP cnt: acts in parental YFP-HEK293 cells lacking TMEM16A, counter-screen; shares compounds with ANO1 block; iodide YFP quench, ionomycin; YFP ratio F(max-min)/F0 at 10 µM; 2,300 tested, under 10 active; AID 652233;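 active = yellow fluorescent protein signal ratio exceeding the buffer control mean by over 5 SD of those controls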;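 also: ratio is mean of duplicate wells from kinetic YFP trace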
ClC-1 rat inh: blocks the rat ClC-1 voltage-dependent chloride channel | shares compounds with ANO1 block | CHO ClC-1-YFP, iodide influx fluorescence quench; iodide control reads 0, buffer control 100 | ratio percent, % at 10 µM | 2,300 tested, under 10 active | AID 652236;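 active = duplicate-mean ratio percent above the mean of iodide-only control wells, which defines zero, plus 5 of their SD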;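 also: higher percent means stronger block of ClC-1 iodide influx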
Of the large screens only hits and unclear results are named; the others gave an inactive call (follow-up assays come after a bar, where shown).

O=S(=O)(Nc1cccc(-c2ccc(N3CCCCCC3)nn2)c1)c1ccccc1F	none
O=C(Nc1cccc(S(=O)(=O)N2CCOCC2)c1)c1c2c(nc3ccccc13)CCC2	none
c1ccc(-c2csc(N3CCN(c4ccccn4)CC3)n2)cc1	ANO1 block 25 | TMEM16A reconf inactive | HEK293 Ca mobil inactive | Parental YFP cnt inactive | ClC-1 rat inh inactive
CCCn1c(N)c(C(=O)CSc2nncs2)c(=O)[nH]c1=O	none (no result: ANO1 block, DNA FID counter)
COc1ccc(N2CCN(C(=O)CSc3nnc4nc(C)cc(C)n34)CC2)cc1	ANO1 block 25 | TMEM16A reconf inactive | HEK293 Ca mobil inactive | Parental YFP cnt inactive | ClC-1 rat inh inactive
Cc1c(Cl)ccc2sc(N3CCN(C(=O)C4=COCCO4)CC3)nc12	ANO1 block 25 (no result: DNA FID counter) | TMEM16A reconf 44% | HEK293 Ca mobil inactive | Parental YFP cnt inactive | ClC-1 rat inh inactive
CCn1nc(C)c(NC(=O)/C=C/c2ccc(OC)c(COc3ccc(Cl)cc3Br)c2)c1C	none
CCC[C@@H](CN1CCC[C@H]1CN1C(N)=NC[C@@H]1Cc1ccccc1)N1C[C@@H](Cc2ccccc2)N(CCCC2CCCC2)C1=N	none (no result: PP5 primary, ANO1 block, PP1 inh, DNA FID counter)
CC1CCN(C(=O)C(NS(=O)(=O)c2cccc3nsnc23)c2ccccc2)CC1 (stereo not drawn)	none | TMEM16A reconf inactive | HEK293 Ca mobil inactive | Parental YFP cnt inactive | ClC-1 rat inh inactive
O=c1[nH]c(=O)n(-c2ccc(F)cc2)c2c1C(C(F)(F)F)(C(F)(F)F)N=C(c1ccc(F)cc1)N2	ANO1 block 25 | TMEM16A reconf 26% | HEK293 Ca mobil inactive | Parental YFP cnt inactive | ClC-1 rat inh inactive
COc1ccc(CN(C)C(=O)c2ccc(COc3ccccc3)cc2)c(OC)c1	ANO1 block 25 | TMEM16A reconf inactive | HEK293 Ca mobil inactive | Parental YFP cnt inactive | ClC-1 rat inh inactive
Cc1cc(=O)oc2cc(OCC(O)CN3CCc4ccccc4C3)ccc12 (stereo not drawn)	ANO1 block 25 | TMEM16A reconf inactive | HEK293 Ca mobil inactive | Parental YFP cnt inactive | ClC-1 rat inh inactive
N#C/C(=C/c1ccc(-c2ccc(S(N)(=O)=O)cc2)o1)C(=O)Nc1ccccc1	none
CCCC(c1nnnn1CC1CCCO1)N1CCN(c2nc3ccccc3s2)CC1 (stereo not drawn)	none
COc1cc2nc(N3CCNCC3)nc(N)c2cc1OC	ANO1 block 100, DNA FID counter 48.9 | TMEM16A reconf inactive | HEK293 Ca mobil inactive | Parental YFP cnt inactive | ClC-1 rat inh inactive
CCOc1ccc(NS(=O)(=O)c2ccc(NC(=S)NC(=O)C(C)C)cc2)cc1	none
CN(C)CCN(C(=O)c1ccc(S(=O)(=O)N2CCCC2)cc1)c1nc2ccc(Br)cc2s1	none
Cc1ccc(CNc2ncnc3c2cnn3C2CCCCO2)cc1 (stereo not drawn)	none (no result: PP5 primary, ANO1 block, PP1 inh, DNA FID counter, PREPL inh)
Cc1ccc(-c2nc3ccc(C(=O)O)cc3nc2-c2ccc(C)cc2)cc1	ANO1 block 25 | TMEM16A reconf inactive | HEK293 Ca mobil inactive | Parental YFP cnt inactive | ClC-1 rat inh inactive
Cn1c(-c2ccccc2)cc(=O)c2ccccc21	none
O=C1CC(c2ccccc2)c2ccc(O)cc2O1 (stereo not drawn)	ANO1 block 25 | TMEM16A reconf inactive | HEK293 Ca mobil inactive | Parental YFP cnt inactive | ClC-1 rat inh inactive
CCN(CC)C(=O)CSc1nc2ccc(NC(=O)CSc3nnc(COc4ccccc4C)n3C)cc2s1	none
Cc1ccc(CNC(=O)c2ccccc2NS(=O)(=O)c2ccc(Cl)nc2)cc1	ANO1 block 100 | TMEM16A reconf 18% | HEK293 Ca mobil inactive | Parental YFP cnt inactive | ClC-1 rat inh inactive
O=C(NC1(C(F)(F)F)Oc2ccccc2O1)N1CCCC1	ANO1 block 100 | TMEM16A reconf inactive | HEK293 Ca mobil inactive | Parental YFP cnt inactive | ClC-1 rat inh inactive
Cc1cc(C)nc(/N=C(\N)Nc2ccc(SC(F)F)cc2)n1	ANO1 block 100 | TMEM16A reconf inactive | HEK293 Ca mobil 32.0% | Parental YFP cnt inactive | ClC-1 rat inh inactive
CCCCn1c(N)c(N(CCOC)C(=O)COC(=O)COc2c(C)cc(C)cc2C)c(=O)[nH]c1=O	none (no result: DNA FID counter)
CCOC(=O)c1c(NC(=O)CSc2nnnn2-c2ccccc2OCC)sc2c1CC(C)(C)NC2(C)C	none (no result: DNA FID counter)
COc1cc(/C=N/NC(=O)c2cc(-c3ccco3)nc3ccccc23)cc(OC)c1O	none
Cc1csc(SCC(=O)Nc2nc(-c3ccccc3)cs2)n1	ANO1 block 100 | TMEM16A reconf inactive | HEK293 Ca mobil inactive | Parental YFP cnt inactive | ClC-1 rat inh inactive
COc1cc(C2c3cc4c(cc3C(OC3OC5COC(c6cccs6)OC5C(O)C3O)C3COC(=O)C23)OCO4)cc(OC)c1O (stereo not drawn)	ANO1 block 25 | TMEM16A reconf inactive | HEK293 Ca mobil inactive | Parental YFP cnt inactive | ClC-1 rat inh inactive
CC(OC(=O)c1cc(S(=O)(=O)N2CCOCC2)ccc1Br)C(=O)N1CCOCC1 (stereo not drawn)	none (no result: ANO1 block, DNA FID counter)
O=C(OCC(=O)c1c[nH]c2ccccc12)c1cccc([N+](=O)[O-])c1	none (no result: ANO1 block, TMEM16A act, DNA FID counter)
CCc1cc2cc3c(cc2nc1SCC(=O)OC(C)C)OCO3	ANO1 block 100 | TMEM16A reconf inactive | HEK293 Ca mobil inactive | Parental YFP cnt inactive | ClC-1 rat inh inactive
Cc1ccc(NC(=O)CSc2ncnc3ccccc23)cc1S(=O)(=O)N1CCCCC1	ANO1 block 25 | TMEM16A reconf 16% | HEK293 Ca mobil inactive | Parental YFP cnt inactive | ClC-1 rat inh inactive
Cc1cccc(NC(=O)CSc2nnc(CSc3nc(C)cc(C)n3)o2)c1	none
CCOc1ccc(N=C2NC(=O)S/C2=C\c2ccc(N(C)C)cc2)cc1	none | TMEM16A reconf inactive | HEK293 Ca mobil inactive | Parental YFP cnt inactive | ClC-1 rat inh inactive
COc1cccc(F)c1C(C[N+](=O)[O-])c1c(N)n(C)c(=O)n(C)c1=O (stereo not drawn)	none
Cc1ccc([C@@H]2CC=C(C(=O)O)[C@H](c3ccc(Cl)cc3)N2S(=O)(=O)c2ccc(C)cc2)cc1	ANO1 block 25 (no result: DNA FID counter) | TMEM16A reconf 16% | HEK293 Ca mobil inactive | Parental YFP cnt inactive | ClC-1 rat inh inactive
O=c1[nH]c2ccccc2nc1/C=C/c1ccc(F)cc1	none | TMEM16A reconf inactive | HEK293 Ca mobil inactive | Parental YFP cnt inactive | ClC-1 rat inh inactive
COc1cc(OC)c(OC)cc1CNCCSc1nnnn1C	none
